This is an account of results in the supplement of paper PMC6555819.

Common to all, as to assay: PBM binding z-score (relative to random genomic background probes); higher = stronger binding; sequences stand for … in GC…GCGATTGACAGCGTAGAATGAAGG
Test [1] has as its system FXR:RXRa (NR concentration 270 nM, RXRa partner concentration 90 nM). The essentials: (§1)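 Ligand-free nuclear receptor dimers were bound for 1 h to custom Agilent 4×180K protein-binding microarrays. Detection used antibodies against each partner (one per run). Binding z-scores rest on regression-normalized fluorescence, with random background probes as the reference.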
The subject of test [2] is LXRa:RXRa (NR concentration 270 nM, RXRa partner concentration 90 nM). The essentials:
as §1

For test [3], the system named is LXRa homodimer (NR concentration 270 nM). The essentials: as §1
Test [4] deals with LXRb:RXRa (NR concentration 270 nM, RXRa partner concentration 90 nM). A digest of the protocol:
as §1

In test [5] the test system is LXRb homodimer (NR concentration 270 nM). A digest of the protocol: as §1
Test [6] has as its system PPARa:RXRa (NR concentration 270 nM, RXRa partner concentration 90 nM). A digest of the protocol: as §1
In test [7] the test system is PPARg:RXRa (NR concentration 180 nM, RXRa partner concentration 90 nM). The essentials:
as §1

The test system of test [8] is PPARg:RXRa 270nM:90nM, anti-RXR (NR concentration 270 nM, RXRa partner concentration 90 nM). A digest of the protocol:
as §1

Test [9] relates to PPARg:RXRa 30nM:10nM, anti-RXR (NR concentration 30 nM, RXRa partner concentration 10 nM). A digest of the protocol: as §1
The subject of test [10] is PPARg:RXRa 90nM:30nM, anti-RXR (NR concentration 90 nM, RXRa partner concentration 30 nM). The essentials:
as §1

For test [11], the system named is PPARg:RXRa DBDmut IVT, anti-RXR (DBD mutation: RXRa K156A/R161A, NR concentration 270 nM, RXRa partner concentration 90 nM). The essentials: as §1
In test [12] the test system is PPARg:RXRa IVT, anti-PPARg (NR concentration 270 nM, RXRa partner concentration 90 nM). The essentials:
as §1

For test [13], the system named is PPARg DBDmut:RXRa IVT, anti-PPARg (DBD mutation: PPARg1 K132A/R137A, NR concentration 270 nM, RXRa partner concentration 90 nM). A digest of the protocol: as §1
Test [14] has as its system PPARg DBDmut IVT, anti-PPARg (DBD mutation: PPARg1 K132A/R137A, NR concentration 270 nM). The essentials: as §1
Test [15] concerns PPARg homodimer (NR concentration 180 nM). A digest of the protocol: as §1
In test [16] the test system is PXR:RXRa (NR concentration 270 nM, RXRa partner concentration 90 nM). A digest of the protocol: as §1
For test [17], the system named is PXR homodimer (NR concentration 270 nM). The essentials: as §1
Test [18] has as its system RARa:RXR (NR concentration 270 nM, RXRa partner concentration 90 nM). A digest of the protocol:
as §1

The subject of test [19] is RARa homodimer (NR concentration 270 nM). A digest of the protocol:
as §1

In test [20] the test system is RARb:RXRa (NR concentration 270 nM, RXRa partner concentration 90 nM). A digest of the protocol: as §1

AGTCAAAATTCATCTAGGTAACGTAAGATATGCT: the PBM binding z-score in [1] is -0.194; in test [2] it was -0.373; in [3], -0.0496; in [4], -0.0959; in test [5] it was -0.222; in [6], 0.0588. The PBM binding z-score is 1.19 in [7]; 0.183 in test [8]; 0.359 in test [9]; 0.0171 in test [10]; 0.746 in test [11]; 2.03 in [12]. Besides, the PBM binding z-score is 1.05 in test [13]; 0.853 in test [14]; 0.212 in test [15]; -0.186 in test [16]; 0.107 in test [17]; 0.122 in [18]. Moreover, the PBM binding z-score in test [19] was determined as 0.616; in test [20], 0.168.
Consider CGAACTAGGTCATTGACAGGACAGTGCATAGTAA, for which the PBM binding z-score in test [1] was 4.46; in test [2], 3.18; in [3], 0.766; in [4] it was 2.04; in [5] it was -0.0575; in test [6], 4.8. Besides, the PBM binding z-score in test [7] stood at 7.55; in test [8], 6.33; in test [9], 3.65; in [10], 5.79; in test [11], 7.99; in test [12] it was 8.21. The PBM binding z-score in test [13] is 2.11; in test [14] it was 0.779; in [15] it was 1.71; in test [16], 1.76; in test [17] it was 0.634; in test [18], 2.28. The PBM binding z-score was determined as 0.279 in test [19] and 3.66 in [20].
In the case of CCTACTGGGCCAAAAAGGTCACTGATGCCGATAA, the PBM binding z-score in test [1] is 2.83; in [2], 3.29; in test [3], 1.36; in [4], 3.63; in [5], -0.14; in [6], 4.64. The PBM binding z-score in test [7] stood at 3.78; in test [8], 4.35; in test [9], 1.79; in test [10], 3.78; in test [11], 3.78; in [12], 4.39. Also, the PBM binding z-score in test [13] was -0.138; in [14], -0.0876; in [15], 3.8; in test [16], 4.22; in test [17], 1.16; in test [18] it was 4.59. The PBM binding z-score in [19] was determined as 1.29; in test [20] it was 4.15.
In the case of ATCTCTAGGTAAAGTTCAGTAAAAGATCGATAGA, the PBM binding z-score in test [1] is 1.06; in [2], 1.77; in [3] it was 1.7; in test [4], 1.29; in [5], 0.992; in test [6], 2.18. The PBM binding z-score is 2.91 in [7]; 4.22 in test [8]; 2.52 in test [9]; 4.14 in [10]; 2.04 in [11]; 2.45 in [12]. For the same sequence, the PBM binding z-score came to 1.82 in [13]; 0.984 in [14]; 2.05 in test [15]; 2.07 in test [16]; 2.09 in test [17]; 1.42 in test [18]. The PBM binding z-score in [19] was 2.26; in test [20], 2.82.
Consider TAGCCTAGGTCATTGGGCCAGCATAGTACGCATC, for which the PBM binding z-score in test [1] was 3.88; in test [2], 3.2; in test [3] it was 0.466; in test [4], 1.87; in test [5] it was -0.0227; in [6], 3.46. The PBM binding z-score in test [7] was 3.57; in test [8], 3.71; in test [9], 0.617; in [10], 2.5; in test [11] it was 2.61; in test [12], 3.89. Besides, the PBM binding z-score is 0.103 in test [13]; -0.682 in test [14]; 0.524 in [15]; 1.58 in test [16]; -0.351 in [17]; 2.11 in test [18]. Besides, the PBM binding z-score in test [19] is -0.399; in test [20], 3.64.
As to TGATTGAGGTTAAAGATCAGGGAACGTGGCGTCG, the PBM binding z-score came out at 3.41 in test [1]; 2.42 in test [2]; 0.0848 in test [3]; 1.85 in test [4]; 0.589 in test [5]; 4.47 in test [6]. The PBM binding z-score in [7] turned out to be 5.23; in [8] it was 5.82; in test [9], 4.22; in [10], 5.94; in test [11] it was 1.62; in test [12], 3.15. Moreover, the PBM binding z-score in test [13] came out at 1.39; in test [14] it was 1.52; in test [15] it was 0.865; in test [16], 1.96; in [17], 0.148; in test [18], 2.95. The PBM binding z-score in test [19] came to 0.729; in test [20], 2.24.
